Assay outcomes deposited in PubChem BioAssay by National Center for Advancing Translational Sciences (NCATS).
CHX counter = counter-screen for Shiga toxin inhibitors: cycloheximide protein synthesis inhibition; AID 2314; hit rate 12% among 300,000; max response, %; cell reporter, cycloheximide protein synthesis inhibition counterscreen; in the data active = max response mostly above about 13%, no sharp cut-off; inactive = mostly below about 14%; note: read at 38.3 µM for the half of the compounds with a filed dose
LmPK inh = blocks Leishmania mexicana pyruvate kinase activity | Q27686 | purified LmPK, Kinase-Glo ATP luminescence, 1 h | Potency, µM (top dose mostly 57.5 µM), usual class: inhibitors | hit rate 0.37% among 290,000 | AID 1721
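Kinase-Glo luminescence read after 1 h RT reaction of 0.1 nM LmPK with 0.5 mM PEP and 0.1 mM ADP. Activity scaled between uninhibited and enzyme-free controls.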
Shiga toxin inh = blocks Shiga toxin action in Vero cells | AID 2315 | inhibition, % at 38.7 µM | hit rate 9.2% among 290,000 | Vero cells, Shiga toxin protein synthesis inhibition reporter; in the data active = inhibition mostly above about 28%, no sharp cut-off; inactive = mostly below about 43%
TbPYK inhibitor = blocks Trypanosoma brucei pyruvate kinase | TbPYK enzyme, Kinase-Glo Plus ATP luminescence, 45 min | Potency, µM (top dose mostly 76.8 µM), actives largely listed as inhibitors | hit rate 0.12% among 410,000; note: nearly all actives have a fitted effect of over 50% in size
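Luminescent Kinase-Glo Plus end-point after 45 min room-temperature reaction of T. brucei pyruvate kinase started with 130 uM ADP (final). Buffer TEA 50 mM pH 7.2 with KCl, MgCl2, BSA, Tween-20; titration-based qHTS with fitted concentration-effect curves.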
Giardia FBPA inh = blocks Giardia fructose-bisphosphate aldolase activity; A8B2U2; purified Giardia FBPA; Potency, µM (titrated, usually from 59.6 µM), actives largely listed as inhibitors; hit rate 0.71% among 290,000; AID 2451; note: nearly all actives have a fitted effect of over 55% in size
Target sequence (A8B2U2 whole entry, looked up): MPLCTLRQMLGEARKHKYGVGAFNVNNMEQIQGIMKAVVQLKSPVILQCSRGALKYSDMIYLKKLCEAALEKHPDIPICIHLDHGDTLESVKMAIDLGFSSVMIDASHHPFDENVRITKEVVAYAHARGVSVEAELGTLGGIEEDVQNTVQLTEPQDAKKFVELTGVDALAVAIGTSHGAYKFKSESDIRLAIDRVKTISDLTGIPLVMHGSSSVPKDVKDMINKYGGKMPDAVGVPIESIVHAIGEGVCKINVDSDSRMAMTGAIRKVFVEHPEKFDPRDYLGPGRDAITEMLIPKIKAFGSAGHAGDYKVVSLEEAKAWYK
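Giardia FBPA (40 nM reagent) was preincubated 10 min at RT with compound (up to 57.5 uM final), then substrate plus GAPDH/TPI/NAD/arsenate coupling system with diaphorase/resazurin was added; resorufin fluorescence (525/598 nm) was read after 20 min.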
Sm TGR inh = S. mansoni TGR enzyme inhibition; Potency, µM (titrated, usually from 114 µM), most hits filed as inhibitors; Q962Y6; purified TGR, DTNB reduction, TNB absorbance 405 nm; hit rate 3% among 360,000; note: nearly all actives have a fitted effect of over 60% in size
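TGR 20 nM + NADPH 100 uM (dispensed conc.), cpd preinc 15 min RT; start with NADPH (500 uM addition) then DTNB (15 mM addition). Kinetic TNB absorbance, 405 nm filter. Four-parameter Hill fit across titration.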
Each line names hits and unclear results; the compound was inactive in the other large screens. The entries come from a sample that favours hits as a whole. Unless noted, calls come from the whole dose curve; as a rule, active = well fitted curve in the direction sought with a large enough effect; inconclusive = small, poorly fitted or top-dose-only effect, or another doubt; inactive = no such curve, though single readings can be large; an effect the other way counts as inactive or inconclusive.

CC#CCN1c2ccccc2[C@]23C[C@@H](C(=O)OC)N(S(=O)(=O)c4ccc([N+](=O)[O-])cc4)C2=NC(C(=O)OC)=C(C(=O)OC)[C@H]13	none (no result: CHX counter, Shiga toxin inh, TbPYK inhibitor, Sm TGR inh)
COc1cc(C(=O)Nc2ccc(-n3cnnn3)c(C)c2)cc(OC)c1OC	none
Cc1cccc(-n2cc(CN3CCN(Cc4nccn4C)CC3)c(-c3cccc(F)c3)n2)c1	CHX counter 29, Shiga toxin inh 53
Cc1nc(-c2ccc(Cl)cc2)sc1C(=O)O	Shiga toxin inh 91
CCOc1ccc2nc(COC(=O)c3ccncc3)c(C(=O)c3ccccc3)[n+]([O-])c2c1	CHX counter 27, Shiga toxin inh 52
CCc1cc2c(Sc3nc4ccccc4s3)ncnc2s1	none
CCCCC(CC)CNC(=O)c1ccc2c(=O)n(CCOC)c(=O)[nH]c2c1 (stereo not drawn)	none (no result: LmPK inh, Giardia FBPA inh)
Cc1occc1C(=O)NN=C1C2CC3CC(C2)CC1C3	CHX counter 28, Shiga toxin inh 30
Cc1ccc2[nH]c(=O)c(CN(Cc3ccc4c(c3)OCO4)Cc3nnnn3Cc3ccco3)cc2c1	Sm TGR inh inconclusive
CC(C)CNC(=O)C1(C)CCCN1C(=O)c1cccnc1Oc1ccccc1 (stereo not drawn)	none (no result: CHX counter, LmPK inh, Shiga toxin inh, Giardia FBPA inh, Sm TGR inh)
COC(=O)c1cc2oc3ccccc3c2n1Cc1nc(-c2cccc(Cl)c2)oc1C	none (no result: CHX counter, LmPK inh, Shiga toxin inh, Giardia FBPA inh)
O=C(COC(=O)C1CC(=O)N(c2ccc3c(c2)OCCO3)C1)NC1CCCc2ccccc21 (stereo not drawn)	CHX counter 20, Shiga toxin inh 45
O=C(CSc1nnnn1C1CCCC1)Nc1ccccc1N1CCOCC1	none (no result: Sm TGR inh)
CCOC(=O)c1c(C)c[nH]c1C	none
O=C(O)c1cnc(-c2ccccc2)nc1Sc1ccc(Cl)cc1Cl	none
CN1CCN(c2ccc(NC(=O)c3ccc(Oc4ccccc4)cc3)cc2)CC1	Shiga toxin inh 31
N#C/C(=C\c1ccco1)Sc1nc2ccccc2s1	CHX counter 69, Shiga toxin inh 39, Sm TGR inh 40µM
Cc1ccc(C(=O)Nc2cccc(NC(=O)CN3CCCCC3)c2)cc1	CHX counter 14 (no result: Shiga toxin inh)
O=C(c1cc(COc2c(F)cccc2F)on1)N1CCc2ccccc2C1	Shiga toxin inh 52
COc1ccc(C(=O)/C=C/c2ccc(O)cc2)cc1	CHX counter 36.6, Shiga toxin inh 87.0
CCOC(=O)c1ccc(-c2ccc3c(c2)CCC3)nc1C	CHX counter 29, Shiga toxin inh 93
Cc1cc(C)c(NC(=O)Cc2ccc(-n3c(C)nc4cccnc43)cc2)c(C)c1	none (no result: CHX counter, LmPK inh, Shiga toxin inh, Giardia FBPA inh)
CS(=O)(=O)c1ccc(-n2nnc3ccccc32)c([N+](=O)[O-])c1	none
O=C(CCc1ccccc1)Nc1cccnc1Cl	CHX counter 17.6
COc1ccccc1NC(=O)Nc1nnc(C(C)C)s1	CHX counter 51, Shiga toxin inh 75
Cc1ccc(-n2nnnc2-c2nc3ccccc3s2)cc1	CHX counter 15.5, Shiga toxin inh 50.9
COc1ccc(NC(=O)c2sc(-c3ccccc3)nc2C)c(OC)c1	none
CC(C)C[C@H]1CNC(=S)N1C[C@H]1CCCN1C[C@H](Cc1ccccc1)N1C[C@H](CC(C)C)N(CCc2ccccc2)C1=S	none (no result: CHX counter, LmPK inh, Shiga toxin inh, Giardia FBPA inh, Sm TGR inh)
CC(Sc1nc(N)cc(N)n1)C(=O)Nc1ccc(N2CCOCC2)cc1 (stereo not drawn)	none (no result: CHX counter, LmPK inh, Shiga toxin inh, Giardia FBPA inh)
O=C(CCS(=O)(=O)c1ccc(Br)cc1)Nc1ccccc1Cl	none
O=C(O)c1cccc(NC(=O)c2ccc(Cl)c(S(=O)(=O)N3CCCCCC3)c2)c1	CHX counter 50, Shiga toxin inh 101
C/C(=N\NC(=O)c1ccc2ccccc2c1)c1cccs1	CHX counter 45, Shiga toxin inh 94 (no result: Giardia FBPA inh)
O=C(Nc1ccc2c(c1)Cc1ccccc1-2)c1ccncc1	CHX counter 33, Shiga toxin inh 66
Cc1ccc(NC(=O)CCn2cccc2)cc1Cl	Sm TGR inh 35µM
O=c1sc2ccccc2c(N2CCOCC2)c1[N+](=O)[O-]	Sm TGR inh 40µM
Cc1cc(=O)oc2c(CN3CCN(C)CC3)c(O)c(Cl)cc12	Sm TGR inh 50µM
Cc1ccc(C2C(C(=O)c3ccco3)=C(O)C(=O)N2c2ncccn2)cc1 (stereo not drawn)	none
Cc1cccc(C(=O)Nc2cccc(OC(=O)c3cccc(C)c3)c2)c1	CHX counter 34
CC(C)COC(=O)c1cc(-c2ccc(/C=N/n3cnnc3)o2)ccc1Cl	Sm TGR inh 22µM
CCOC(=O)/C=C/c1cc(F)c(S(=O)(=O)N2CCN(S(=O)(=O)c3ccc4c(c3)OCCO4)CC2)cc1F	none (no result: LmPK inh, TbPYK inhibitor, Giardia FBPA inh, Sm TGR inh)
CCCCOC(=O)c1ccc(NC(=O)CSc2nncn2C)cc1	CHX counter 25
COCc1cc(C)nc2c1C(=O)NC(c1ccc(F)cc1)N2Cc1ccccc1 (stereo not drawn)	none (no result: CHX counter, LmPK inh, Shiga toxin inh, Giardia FBPA inh)
COc1ccccc1Nc1nc(N)nc(CSC(=S)N2CCCCC2C)n1 (stereo not drawn)	CHX counter 43, Shiga toxin inh 43
COc1cccc(OC)c1C(=O)Nc1ccc2nc(C)c(C)nc2c1	none
CCN1C[C@@H]2[C@@H]3C(=O)N(C)C(=O)[C@@H]3[C@](Cc3ccccc3)(C1=O)N2C(=O)c1ccc(Cl)cc1	none (no result: CHX counter, LmPK inh, Shiga toxin inh, Giardia FBPA inh, Sm TGR inh)
CC1OC(Nc2cccc3ccccc23)C(O)C(O)C1O (stereo not drawn)	Giardia FBPA inh inconclusive
Nc1nc(-c2ccco2)c(-c2ccco2)s1	Giardia FBPA inh inconclusive, Sm TGR inh 20µM
COc1ccc(C2Nc3ccccc3C(=O)N2Cc2ccco2)cc1COc1ccc(F)cc1 (stereo not drawn)	CHX counter 60, Shiga toxin inh 40, Sm TGR inh inconclusive
C/C(=N\NC(=O)c1cccs1)c1ccc2ccccc2c1	CHX counter 37, Shiga toxin inh 41
COc1ccc(OC)c(CNC(=O)CCc2c(C)nc3c(c2C)c(=O)n(C)c(=O)n3C)c1	none (no result: CHX counter, LmPK inh, Shiga toxin inh, Giardia FBPA inh)
COc1ccccc1NC(=O)Nc1nnc(CC(=O)Nc2ccccc2)s1	none (no result: TbPYK inhibitor)
Cc1ccc(/C=C2/C(=O)NC(=O)N(Cc3ccc(F)cc3)C2=O)o1	Sm TGR inh 20µM (no result: TbPYK inhibitor)
Cc1ccccc1OCCCCn1c(CCNC(=O)C(C)(C)C)nc2ccccc21	none (no result: CHX counter, LmPK inh, Shiga toxin inh, Giardia FBPA inh)
CCN(C[C@H]1N[C@@](Cc2ccccc2)(C(=O)OC)[C@H]2C(=O)N(Cc3ccccc3)C(=O)[C@@H]12)C(=O)Nc1ccc(C(F)(F)F)cc1	none (no result: CHX counter, LmPK inh, Shiga toxin inh, Giardia FBPA inh, Sm TGR inh)
CCOc1ccc(OCCC(=O)OCC(=O)N2CCN(S(=O)(=O)c3ccc(Cl)cc3)CC2)cc1	CHX counter 35, Shiga toxin inh 54, Sm TGR inh inconclusive
COc1ccc(CN=CC2=C(O)CC(C)(C)CC2=O)cc1	CHX counter 23
CCOC(=O)c1ccc(-c2ccc(C=O)o2)cc1	CHX counter 48, Shiga toxin inh 80
Cc1c(Cl)cccc1NC(=O)c1cnc2sc(N3CCOCC3)nn2c1=O	none (no result: CHX counter, LmPK inh, Shiga toxin inh, Giardia FBPA inh)
Cc1cc(N2CCOCC2)ccc1/C=C1\NC(=O)N(CC(=O)Nc2ccc(F)cc2)C1=O	CHX counter 22.7, Shiga toxin inh 90.6 (no result: Sm TGR inh)
COC(=O)c1ccc(NC(=O)CSc2nnnn2C2CCCCC2)cc1	none
COc1ccc(OC)c(N2C(=O)NC(=O)/C(=C/c3ccc([N+](=O)[O-])s3)C2=O)c1	LmPK inh inconclusive, TbPYK inhibitor inconclusive, Giardia FBPA inh 13µM, Sm TGR inh 4µM
